Data taken from PubChem BioAssay AID463193 (University of Pittsburgh Molecular Library Screening Center, 2010).
The whole screen tested about 190,000 compounds, of which about 1,900 (1%) were called active.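 How the source made its calls: active means percentage of spot-positive cells more than 3 SD above its plate mean, without a fluorescence outlier flag or 80% toxicity; inconclusive means no clear call, values can overlap the other calls; inactive means the rest.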 Shown is part of a subset that was picked to be rich in actives.

experiment: GFP-LC3 puncta formation changes – imaging, high-content, MEF GFP-LC3, primary screen (AID 463193); conditions: autophagy, at 10 µM; % cells with GFP-LC3 spots: stronger effect = higher value; toxicity: measured here: cell loss, nuclei count;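 on % cells with GFP-LC3 spots: spot-positive cell cutoff set from DMSO-treated cells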

Row | SMILES | % cells with GFP-LC3 spots | toxicity [%]
1 | CCC(C)NC(=O)/C=C/c1ccc(S(=O)(=O)NCc2ccco2)cc1 (configuration not stated) | 13.9% (inactive) | -4.92
2 | Cc1ccc(NC(=O)c2oc3ccccc3c2C)c([N+](=O)[O-])c1 | 13.1% (active) | 22.2
3 | O=C(Cc1c(F)cccc1Cl)Nc1ccc(-n2cnnn2)cc1 | 1.73% (inactive) | 5.48
4 | CCCCN1C(=O)/C(=C/C=C2/C=Cc3ccccc3N2CC)SC1=S | 36.6% (active) | 17.1
5 | CCOc1ccc2c(c1)cc(CN(C(=O)CC)C1CCCCC1)c1nnnn12 | 5.66% (inactive) | 13.7
6 | C/C(=N/Nc1ccc(Cl)cc1)c1cnnc(-c2ccccc2)n1 | 45.6% (active) | -1.98
7 | COc1ccc(CCn2nnnc2C(c2ccccc2)N2CCN(C)CC2)cc1OC (configuration not stated) | 22.3% (inactive) | -9.31
8 | Cc1cc(C(=O)N/N=C/c2ccc(O)c([N+](=O)[O-])c2)c(C)n1-c1ccc(F)cc1 | 6.11% (inactive) | 2.16
9 | CN(C)c1ccc(NC(=O)CSc2n[nH]c(-c3ccco3)n2)cc1 | 5.18% (inactive) | -4.21
10 | CCOC(=O)/C(C#N)=C/c1cn(CCC(=O)O)nc1-c1ccc(Br)cc1 | 0.855% (inactive) | -6.28
11 | CCc1ccc(Oc2coc3cc(OC(=O)c4cc5ccccc5oc4=O)ccc3c2=O)cc1 | 1.87% (inactive) | -5.27
12 | Nc1ccc(Nc2ccccc2)cc1 | 3.14% (inactive) | 23.3
13 | C=CCNC(=O)CC12CC3CC(C1)CC(CC(=O)NCC=C)(C3)C2 | 23% (inactive) | 16.8
14 | COc1cccc(C(=O)N2CCCC(CCC(=O)NCc3ccc(F)c(F)c3)C2)c1 (configuration not stated) | 3.38% (inactive) | 5.82
15 | CC(C)NC(=O)NC(=O)CSc1nnc(-c2ccccc2F)n1N | 4.07% (inactive) | -3.54
16 | CC(Nc1nc(N2CCOCC2)nc2ccccc12)c1ccccc1 (configuration not stated) | 0.846% (inactive) | 11.2
17 | CCN(CC)C(=O)CN(c1cccc([N+](=O)[O-])c1)S(=O)(=O)c1ccccc1 | 0.147% (inactive) | 2.32
18 | COc1ccc(C(=O)Nc2ccc(F)cc2F)cc1 | 8.35% (inactive) | 1.69
19 | CCN1C(=O)/C(=c2\s/c(=C3\Sc4ccccc4N3C)c(=O)n2C)N(C)C1=S | 1.17% (inactive) | 19.3
20 | CC(C)[C@H](NC(=O)c1ccc(F)cc1)C(=O)OCC(=O)NC(=O)c1cccn1C | 10.6% (inactive) | -0.516
21 | COC(=O)c1ccc(NC(=O)c2cc(Cl)ccc2OC)cc1 | 0.193% (inactive) | -8.44
22 | CCCCN1C(=O)/C(=C2/C=CC=CN2C)SC1=S | 2.78% (inactive) | -16.3
23 | CCN1CCN(CCNC(=O)c2ccc(/C=C3/Sc4ccccc4N(Cc4cccc(C)c4)C3=O)cc2)CC1 | 34.4% (inactive) | 30.3
24 | CC(Nc1nc(N2CCN(CCO)CC2)nc2ccccc12)c1ccccc1 (configuration not stated) | 30.9% (inactive) | 23.9
25 | COCCNC(=O)Cn1cc2c(n1)CCCCC2 | 4.61% (inactive) | -6.66
26 | Cc1nn(CC(=O)Nc2ccc(C#N)cc2)c(C)c1[N+](=O)[O-] | 2.1% (inactive) | 9.5

Row | SMILES | % cells with GFP-LC3 spots | toxicity [%]
27 | Cc1ccccc1CN1C[C@@H]2C[C@@H](c3ccc4nsnc4c3)N3CCC[C@@]23C1=O | 34.4% (active) | 24.5
28 | Cc1ccc(C(=O)/C=C/Nc2ccc(S(=O)(=O)Nc3onc(C)c3C)cc2)cc1 | 2.91% (inactive) | 14.6
29 | C/C(Cc1ccccc1)=N\NC(=O)CNC(=O)c1cccc(Br)c1 | 6.35% (inactive) | 7.09
30 | Cn1c(-c2ccc(F)cc2)cnc1SCC(=O)NNC(=O)Cc1ccccc1 | 2.62% (inactive) | -10.5
31 | O=C(Nc1cccc(F)c1)c1ccc(S(=O)(=O)N2CCCC2)cc1 | 2.96% (inactive) | -0.834
32 | CCN1/C(=C/c2ccc3ccc(C)cc3[n+]2CC)Sc2ccccc21 | 42.4% (active) | 14.3
33 | CN(C)/N=C/c1cc(Cl)cc([N+](=O)[O-])c1O | 9.47% (inactive) | -11.7
34 | CCOCCCNC(=O)C(NC(=O)c1ccc(=O)[nH]c1)c1ccc(Cl)cc1 (configuration not stated) | 28% (active) | 44.6
35 | CS(=O)(=O)N(CC(=O)N/N=C/c1ccccn1)c1ccc(Oc2ccccc2)cc1 | 19.6% (inactive) | 9.84
36 | Cc1ccc(/C=C/C(=O)Nc2ccc([N+](=O)[O-])c(NC(=O)/C=C/c3ccc(C)o3)c2)o1 | 55.6% (active) | 0.679
37 | Cc1cccc(C(=O)N2CCc3c([nH]c4ccccc34)C2CC(C)C)n1 (configuration not stated) | 11% (inactive) | -2.26
38 | Cc1cn(C)c(=O)n(C)c1=O | 8.58% (inactive) | 10.3
39 | CCOC(=O)c1[nH]c2c(c1C)C(=O)CC(c1ccc(N(C)C)cc1)C2 (configuration not stated) | 2.24% (inactive) | -7.4
40 | CCOC(=O)NNC(=O)c1ccc(Cl)cc1 | 2.34% (inactive) | 8.61
41 | Cc1cc([N+](=O)[O-])nn1CCCC(=O)Nc1cccnc1Cl | 8.6% (inactive) | 1.08
42 | CCCC(=O)NC(=S)Nc1ccc(CN2CCOCC2)cc1 | 10.3% (inactive) | -3.3
43 | O=C(CS(=O)(=O)c1ccccc1)Nc1ccc(S(=O)(=O)Nc2ccccn2)cc1 | 0.85% (inactive) | 0.1
44 | CCOC(=O)CC(=O)CSc1nc(-c2ccccc2)cc(-c2ccc(Cl)cc2)c1C#N | 3.63% (inactive) | -4.4
45 | CC(Nc1nc(N2CCCC2)nc2ccccc12)c1ccccc1 (configuration not stated) | 13.8% (active) | -2.79
46 | COc1ccc(C(=O)NC(=S)Nc2ccc(N3CCCC3)cc2)cc1OC | 2.21% (inactive) | 8.63
47 | CCCc1[nH]nc2c1C(c1ccc(Br)s1)C(C#N)=C(N)O2 (configuration not stated) | 13.3% (active) | 8.15
48 | CCN(CC)S(=O)(=O)c1cc([N+](=O)[O-])ccc1NNC(=O)Nc1ccccc1 | 2.34% (inactive) | -10.5
49 | CCOc1ccc(/C=N/NC(N)=S)cc1 | 19.6% (active) | 21.8
50 | Cc1ccc(NC(=O)c2oc(=O)c3ccccc3c2-c2ccccc2)c(C)c1 | 6.34% (inactive) | -1.17
51 | Cn1cc(-c2ccccc2)cc(C#N)c1=O | 1.72% (inactive) | 2.28
